The list is not random: actives were taken first. Their share in the collection is about 9%.
PLK1 PBD inh – qHTS for Inhibitors of PLK1-PDB (polo-like kinase 1 - polo-box domain): Primary Screen; Plk1 PBD binding of FITC phosphopeptide, fluorescence polarization; Potency, µM, inactives show max response, negative = inhibition, usual class: inhibitors; 2.8% of 360,000 active; AID 720504, 2013; note: series mostly up to about 57 µM; % is set by controls: 0 for no effect and ±100 for the full control effect; nearly all actives have a fitted effect of over 65% in size
HP1b chromo inh – HTS for Inhibitors of HP1-beta Chromodomain Interactions with Methylated Histone Tails; 0.56% of 390,000 active; Chromobox protein homolog 1 (Homo sapiens), P83916; Potency, µM (highest dose often 114 µM), without a hit: top-dose activity change, negative = inhibition, actives largely listed as inhibitors; AlphaScreen HP1-beta / biotin-H3K9me3 peptide binding; AID 540317, 2011; note: nearly all actives have a fitted effect of over 70% in size
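Compound inhibition of the preformed complex between 50 nM HP1-beta and 50 nM biotinylated H3K9me3 peptide was read by AlphaScreen. Buffer was PBS pH 7.4 with 0.01% Tween-20. Incubations ran 30 min at room temperature, with 10 ug/mL donor/acceptor beads.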
ALOX12 inh – Primary qHTS assay for inhibitors of human arachidonate 12S-lipoxygenase (ALOX12): Round 2; Polyunsaturated fatty acid lipoxygenase ALOX12 (Homo sapiens), P18054; 1.1% of 580,000 active; purified 12hLO, xylenol orange hydroperoxide absorbance; Potency, µM (series often up to 108 µM), for the others: at the highest dose activity change, negative = inhibition, most hits filed as inhibitors; note: % is set by controls: 0 for no effect and ±100 for the full control effect
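Purified human 12hLO (150 nM final) in 25 mM Hepes, 0.01% Triton X-100, pH 7.0 was preincubated 15 min at room temperature with compound. Then 40 uM arachidonic acid was added, 30 min. Hydroperoxide was read by Fe-XO absorbance ratio 573/405 nm.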
JMJD2A Tudor inh – qHTS Assay for Inhibitors of JMJD2A-Tudor Domain. Lysine-specific demethylase 4A (Homo sapiens), O75164. AID 504339, 2011. 4.4% of 390,000 active. Potency, µM (doses to about 114 µM), inactives show top-dose activity change, negative = inhibition, actives largely listed as inhibitors. AlphaScreen JMJD2A-Tudor / H3K4me3 peptide binding; note: % is set by controls: 0 for no effect and ±100 for the full control effect; nearly all actives have a fitted effect of over 50% in size
BAZ2B inh – qHTS Assay for Inhibitors of BAZ2B; AID 504333, 2011; Potency, µM (titrated, usually from 114 µM), without a hit: at the top dose activity change, negative = inhibition, usual class: inhibitors; AlphaScreen BAZ2B-H3K14Ac peptide displacement; 4.4% of 360,000 active; note: % is set by controls: 0 for no effect and ±100 for the full control effect; nearly all actives have a fitted effect of over 60% in size
Target sequence (Q9UIF8 whole entry, looked up): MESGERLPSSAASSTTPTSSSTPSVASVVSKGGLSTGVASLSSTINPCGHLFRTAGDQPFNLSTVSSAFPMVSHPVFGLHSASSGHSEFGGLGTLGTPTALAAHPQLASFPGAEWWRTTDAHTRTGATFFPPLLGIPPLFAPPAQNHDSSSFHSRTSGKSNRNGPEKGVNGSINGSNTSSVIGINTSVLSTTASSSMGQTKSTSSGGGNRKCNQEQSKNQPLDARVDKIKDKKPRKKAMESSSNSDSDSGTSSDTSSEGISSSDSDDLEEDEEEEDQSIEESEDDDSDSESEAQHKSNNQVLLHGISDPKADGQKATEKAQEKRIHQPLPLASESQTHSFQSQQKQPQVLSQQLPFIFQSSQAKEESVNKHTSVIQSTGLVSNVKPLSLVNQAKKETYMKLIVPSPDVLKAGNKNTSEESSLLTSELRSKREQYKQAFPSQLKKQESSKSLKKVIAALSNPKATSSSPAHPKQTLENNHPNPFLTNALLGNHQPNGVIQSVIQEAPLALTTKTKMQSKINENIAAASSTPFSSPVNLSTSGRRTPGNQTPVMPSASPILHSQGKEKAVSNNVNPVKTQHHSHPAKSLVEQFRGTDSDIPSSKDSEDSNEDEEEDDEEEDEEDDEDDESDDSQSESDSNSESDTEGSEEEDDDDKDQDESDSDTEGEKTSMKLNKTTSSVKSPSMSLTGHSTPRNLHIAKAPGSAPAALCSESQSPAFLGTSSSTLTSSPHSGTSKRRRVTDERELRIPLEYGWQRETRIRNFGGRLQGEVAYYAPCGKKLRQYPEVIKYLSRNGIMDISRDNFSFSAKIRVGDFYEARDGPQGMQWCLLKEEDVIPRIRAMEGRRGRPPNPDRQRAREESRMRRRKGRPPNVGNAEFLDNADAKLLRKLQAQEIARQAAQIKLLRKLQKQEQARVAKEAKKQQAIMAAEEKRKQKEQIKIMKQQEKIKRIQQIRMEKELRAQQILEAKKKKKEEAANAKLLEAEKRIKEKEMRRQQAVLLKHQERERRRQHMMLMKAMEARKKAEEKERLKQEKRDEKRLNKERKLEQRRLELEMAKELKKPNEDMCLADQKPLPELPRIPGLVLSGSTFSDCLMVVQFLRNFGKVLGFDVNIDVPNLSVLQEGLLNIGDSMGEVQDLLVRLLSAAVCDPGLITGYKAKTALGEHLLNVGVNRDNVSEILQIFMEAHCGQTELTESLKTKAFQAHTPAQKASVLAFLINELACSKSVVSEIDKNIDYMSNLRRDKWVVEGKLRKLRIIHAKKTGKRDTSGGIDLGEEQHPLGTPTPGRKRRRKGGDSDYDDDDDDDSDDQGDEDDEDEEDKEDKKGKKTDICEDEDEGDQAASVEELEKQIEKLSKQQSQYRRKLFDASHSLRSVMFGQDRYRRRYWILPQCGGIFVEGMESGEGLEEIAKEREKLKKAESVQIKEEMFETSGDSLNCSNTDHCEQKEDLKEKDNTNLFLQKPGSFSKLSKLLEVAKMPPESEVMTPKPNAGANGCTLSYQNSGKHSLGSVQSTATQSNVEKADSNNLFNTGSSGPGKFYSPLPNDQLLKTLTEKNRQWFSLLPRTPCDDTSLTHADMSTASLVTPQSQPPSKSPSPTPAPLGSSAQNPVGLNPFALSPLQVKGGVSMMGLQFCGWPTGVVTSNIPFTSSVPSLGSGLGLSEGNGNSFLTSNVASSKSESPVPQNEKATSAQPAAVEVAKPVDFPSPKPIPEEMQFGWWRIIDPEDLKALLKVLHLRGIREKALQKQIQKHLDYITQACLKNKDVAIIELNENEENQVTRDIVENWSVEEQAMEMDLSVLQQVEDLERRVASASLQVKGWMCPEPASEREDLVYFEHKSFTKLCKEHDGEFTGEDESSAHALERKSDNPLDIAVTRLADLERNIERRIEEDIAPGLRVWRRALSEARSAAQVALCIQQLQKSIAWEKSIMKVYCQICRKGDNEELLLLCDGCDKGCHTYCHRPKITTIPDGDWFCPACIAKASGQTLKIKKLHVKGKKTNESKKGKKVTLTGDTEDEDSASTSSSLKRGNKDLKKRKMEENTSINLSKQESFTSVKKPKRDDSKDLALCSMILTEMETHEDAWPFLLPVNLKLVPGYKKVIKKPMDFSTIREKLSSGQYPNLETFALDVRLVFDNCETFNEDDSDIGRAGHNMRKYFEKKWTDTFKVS
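AlphaScreen displacement of biotin-H3(5-23)K14Ac peptide (50 nM final) from BAZ2B (50 nM final) in PBS pH 7.4, 0.01% Tween-20; complex preformed 30 min RT, then compounds (top 110 uM) 30 min RT, beads 20 min dark.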
G9a inh – qHTS Assay for Inhibitors of Histone Lysine Methyltransferase G9a; Histone-lysine N-methyltransferase EHMT2 (Homo sapiens), Q96KQ7; G9a H3K9 monomethylation, AlphaScreen, 2 h; Potency, µM (doses to about 102 µM), inactives show at the highest dose activity, negative = inhibition, usual class: inhibitors; 8.8% of 350,000 active; note: % is set by controls: 0 for no effect and ±100 for the full control effect; nearly all actives have a fitted effect of over 75% in size
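Step 1: enzyme (final 20 nM) with compound, 15 min RT. Step 2: substrate peptide 500 nM and SAM 20 uM, 2 h RT. Step 3: anti-H3K9me1 antibody and AlphaScreen beads, 10 min, then plate read.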
Numbers without * were called inactive; ? = inconclusive; . = no result shown; ! = a repeat was not active; [ ] = dose if it differs, or a comment. Calls come from the whole dose curve; as a rule, active = well fitted curve in the direction sought with a large enough effect; inconclusive = small, poorly fitted or top-dose-only effect, or another doubt; inactive = no such curve, though single readings can be large; an effect the other way counts as inactive or inconclusive. Potency is the fitted concentration of half-maximal effect.

SMILES	PLK1 PBD inh	HP1b chromo inh	ALOX12 inh	JMJD2A Tudor inh	BAZ2B inh	G9a inh
CCOC(=O)C1CCN(CC(O)COCc2ccc3c(c2)OCO3)CC1 (configuration not stated)	5.4%	40.6%	-2.5%	-0.3%	3.2%	0.6%
O=C1CC(c2ccco2)Sc2ccccc2N1 (configuration not stated)	-18.2%	19.3%	.	-26.0%	-17.5%	39.8µM*
Cc1ccc(-c2c(C(=O)Nc3ccccc3C)c(C)[nH]c(=S)c2C#N)o1	?	5.0%	?	-3.8%[11.4 µM]	79.4µM*	-129.9%
O=C(O)CCC(=O)Nc1sc2c(c1C(=O)Nc1ccccc1)CCCCC2	?	-12.8%	14.1µM*!	-31.5%	-18.1%	28.2µM*
COc1ccc(S(=O)(=O)c2c(O)c3ccc(C(=O)Nc4ccc(F)cc4F)cc3[nH]c2=O)cc1	-20.3%	66.1%	-23.8%	-10.1%	?	?
COc1cc(C=O)ccc1Oc1nc(Nc2ccc(F)cc2F)nc(N2CCOCC2)n1	21.2µM*	-21.2%	?	-15.8%[11.4 µM]	?	?
O=C1NC(=S)NC(=O)C1=Cc1ccccc1C(=O)O	23.8µM*	-19.5%	?	25.1µM*	.	.
Cn1cnnc1SCC(=O)N1N=C2/C(=C/c3ccco3)CCCC2C1c1ccco1 (configuration not stated)	-9.0%	8.5%	4.3%	-24.0%	56.2µM*	.
COc1ccc(NC(=O)c2nn(C)c(C(=O)Nc3ccc(OC)cc3)c2[N+](=O)[O-])cc1	-4.9%	32.5%	34.6%	-2.4%	13.7%	-7.2%
COc1cc(C(=O)Oc2ccc(C(=S)N3CCOCC3)cc2)cc(OC)c1OC	-16.4%	8.8%	0.0%	2.6%	-0.1%	.
Cc1ccc(C)c(N(CC(=O)N/N=C/c2ccc(-c3ccc([N+](=O)[O-])cc3)o2)S(=O)(=O)c2ccccc2)c1	7.8%	13.4%	0.8%[57.4 µM]	-17.2%	-32.9%	-34.0%
Cn1cccc1CN1CCC2(CC1)C(=NC1CCCCC1)NC(=O)N2c1cccnc1	.	.	-0.1%[6.33 µM]	.	.	.
O=C(NCC(c1ccco1)N1CCCC1)c1ccccc1Sc1ccc(C(F)(F)F)cc1[N+](=O)[O-] (configuration not stated)	-7.3%	-28.7%	?	?	?	10µM*
Cc1ccc(-c2ccc(SCC(=O)c3ccccc3)nn2)cc1	-13.1%	18.7%	9.7%	13.5%	-1.4%	35.5µM*
Cc1ccc2c(c1)c(=O)c(S(=O)(=O)c1ccc(F)cc1)cn2CC(=O)Nc1ccc2c(c1)OCO2	.	13.2%	?	-23.8%	-18.5%	-9.7%[59 µM]
Cc1cc(C(=O)N2CCN(c3ncccn3)CC2)c2c(C)noc2n1	.	.	2.8%	.	.	.
CCS(=O)(=O)N1CCc2cc(C(=O)Nc3ccc(OC)cc3OC)ccc21	.	10.4%	-4.7%	-28.1%	-14.7%	-10.1%[59 µM]
CC(=O)c1c(O)c2cccc3c2n(c1=O)CCC3	-7.1%	56.5%	?	-10.1%	-4.3%	14.3%
CCOC(=O)c1c(C)oc2c1c(CN1CCN(CCO)CC1)c(O)c1ccccc12	1.68µM*	?	?	?	.	1.41µM*
Cc1cccc2cc(C#N)c(SCC(=O)NNC(=O)Cc3ccccc3)nc12	2.5%	31.1%	0.0%	-9.7%	5.7%	17.6%
CCc1ccc(Nc2sc(C(=O)c3ccccc3)c(N)c2S(C)(=O)=O)cc1	.	12.5%	-16.6%	?	?	-29.4%[59 µM]
O=C(Nc1ccccc1)Nc1cc(S(=O)(=O)N2CCOCC2)ccc1N1CCCC1	21.2µM*	?	?	-29.1%	1.2%	?
Cc1nc(C)c(CCNC(=O)c2ccc(C(F)(F)F)cc2)s1	-10.4%	21.1%	-2.1%	-7.6%	4.5%	44.7µM*
CCn1c(SCC(=O)c2cccs2)nnc1-c1ccco1	-18.5%	33.0%	-3.3%	-15.7%	-5.1%	50.1µM*
C#CCOCCOCCOCCNc1nc(N2CCN(C(=O)CCCCCCCCCCNC(=O)[C@H]([C@@H](C)CC)n3cc(CCCCN=C(N)N)nn3)CC2)nc(N2CCN(C(=O)CCCCCCCCCCNC(=O)[C@H](CCCN=C(N)N)n3cc(C[C@@H](C)CC)nn3)CC2)n1	.	.	.	.	50.1µM*	2.1%[2.33 µM]
SMILES	PLK1 PBD inh	HP1b chromo inh	ALOX12 inh	JMJD2A Tudor inh	BAZ2B inh	G9a inh
N#CC(C#N)=C1C=CC=CN1/C(=C\c1ccccc1)C(=O)c1cccs1	2.12µM*	-12.4%	-20.1%	?	-8.5%	1.12µM*
O=C1c2ccccc2C(=O)N1c1cccc2cccnc12	-3.0%	18.8%	1.8%	-8.2%	-0.9%	2.9%[59 µM]
Cc1ccc(C2NC(=O)NC3=C2CCc2ccccc23)cc1 (configuration not stated)	-6.5%	22.8%	?	-16.0%	-15.8%	10µM*
COc1ccc(/C=C/C(=O)NC(=S)Nc2ccc(S(=O)(=O)Nc3cc(OC)ncn3)cc2)cc1	?	7.1%	?	-19.6%	-19.6%	39.8µM*
COC(=O)[C@H]1C2CC3c4[nH]c5ccccc5c4CCN3CC2CC[C@@H]1O (some centres not stated)	.	.	0.0%	.	.	13.4%[59 µM]
COc1ccc(-c2csc(CCn3nc(C)c4c(C(F)(F)F)cc(=O)[nH]c43)n2)cc1	.	.	17.8µM*	.	.	.
CCCCc1nc2sc3c(SCCN(C)C)ncnc3c2c2c1CCC2	-5.7%	-22.2%	114.2%	50.1µM*	-26.8%	?
CCOc1ccc2nc3cc(NCc4ccc(OC)cc4)ccc3c(N)c2c1	?	37.9%	.	?	?	35.5µM*
Cc1ccc(C)c(-c2nnc(NC(=O)COc3ccccc3)o2)c1	-13.8%	25.7%	19.6%	-28.8%	-6.5%	-20.8%
CN1CCN(C(=O)c2cc3nc(-c4ccccc4)cc(C(F)(F)F)n3n2)CC1	1.0%	14.4%	-0.4%	-11.7%	-22.2%	3.1%[59 µM]
Cc1[nH]n(-c2ccccc2)c(=O)c1/C=N/c1nn[nH]n1	23.8µM*	19.9%	?	-9.8%[11.4 µM]	?	50.1µM*
O=c1c2cccnc2n(-c2ccccc2)n1Cc1c(Cl)cccc1Cl	-27.5%	7.2%	7.0%	-12.4%	122.3%	165.3%
COCCCNC(=S)N/N=C/c1ccc(OC)cc1	2.8%	20.9%	?	-10.3%	-2.8%	.
O=C(c1ccccc1Br)N1CCc2c([nH]c3ccccc23)C1	5.9%	-15.6%	?	?	?	9.2%[2.33 µM]
c1ccc(Sc2cccc3ccccc23)c(CNC2=NCCN2)c1	-1.2%	-21.1%	?	31.6µM*	?	15.8µM*
O=C(c1ccc2ccccc2c1)N1CCN(c2ccc(O)cc2)CC1	-7.0%	?	?	?	-36.6%	31.6µM*
O=C(Cc1ccc(F)cc1)Nc1cc(S(=O)(=O)N2CCOCC2)ccc1N1CCCCC1	1.4%	.	11.3%	.	.	.
